{
  "source": "patent US20150023943",
  "about": "“REF Nuclease for Site-Specific REF-Mediated DNA Cleavage” (Wisconsin Alumni Research Foundation, published 2015)",
  "data": [
    {"target": "T1, φW39 ΔN59 Ref (Bacteriophage phi W39)", "T1 chain": "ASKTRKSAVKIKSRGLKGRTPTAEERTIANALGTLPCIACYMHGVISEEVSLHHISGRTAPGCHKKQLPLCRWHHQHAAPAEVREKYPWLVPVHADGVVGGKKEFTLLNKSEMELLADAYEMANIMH", "test": "FP; Kd value only in FIG. 6C; 15 mM Mg acetate, pH 8.5, 25 C", "details": "tags: expressed from pET21A with NdeI start Met; label: 5'-6FAM; ssDNA", "description": "Ref proteins at 0.5-10,000 nM were incubated with 2 nM AJM25 71mer ssDNA or AJM25 annealed with AJG52 71mer to make a linear 71 bp dsDNA substrate in 25 mM Tris-acetate (pH 8.5), 3 mM potassium glutamate, 15 mM magnesium acetate, and 5% w/v glycerol at room temperature for 15 minutes. Fluorescence anisotropy (FA) was measured at 25° C., using a Tecan Infinite M1000 instrument with 470-nm excitation and 535-nm emission wavelengths for at least three replicates. The average FA values were plotted with one standard deviation of the mean shown as error. Prism software was used to convert FA values to the percent of DNA bound and apparent dissociation constants were determined using one-site, specific binding with Hill coefficient.", "values": [
      {"sequence": "CAGAAGTAAGTTGGCCGCAGTGTTATCACTCATGGTTATGGCAGCACTGCATAATTCTCTTACTGTCATGC", "binding signal": "40 fold reduction in affinity"}
    ]}
  ]
}
